From the supplement of paper PMC6555819

Legend:
Test in all cases: PBM binding z-score (relative to random genomic background probes); higher = stronger binding; sequences stand for … in GC…GCGATTGACAGCGTAGAATGAAGG
[1] = tested on: FXR:RXRa (NR concentration 270 nM, RXRa partner concentration 90 nM)
Procedure, shortened: (§1)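 Binding z-scores take random background probes as their reference. They come from custom Agilent 4×180K protein-binding microarrays incubated 1 h with ligand-free nuclear receptor dimers, with antibodies against each partner (one per run) detecting binding. Scanned fluorescence was regression-normalized.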

[2] = tested on: LXRa:RXRa (NR concentration 270 nM, RXRa partner concentration 90 nM)
Procedure, shortened: as §1

[3] = tested on: LXRa homodimer (NR concentration 270 nM)
Procedure, shortened: as §1

[4] = tested on: LXRb:RXRa (NR concentration 270 nM, RXRa partner concentration 90 nM)
Procedure, shortened: as §1

[5] = tested on: LXRb homodimer (NR concentration 270 nM)
Procedure, shortened: as §1

[6] = tested on: PPARa:RXRa (NR concentration 270 nM, RXRa partner concentration 90 nM)
Procedure, shortened: as §1

[7] = tested on: PPARg:RXRa (NR concentration 180 nM, RXRa partner concentration 90 nM)
Procedure, shortened: as §1

[8] = tested on: PPARg:RXRa 270nM:90nM, anti-RXR (NR concentration 270 nM, RXRa partner concentration 90 nM)
Procedure, shortened: as §1

[9] = tested on: PPARg:RXRa 30nM:10nM, anti-RXR (NR concentration 30 nM, RXRa partner concentration 10 nM)
Procedure, shortened: as §1

[10] = tested on: PPARg:RXRa 90nM:30nM, anti-RXR (NR concentration 90 nM, RXRa partner concentration 30 nM)
Procedure, shortened: as §1

[11] = tested on: PPARg:RXRa DBDmut IVT, anti-RXR (DBD mutation: RXRa K156A/R161A, NR concentration 270 nM, RXRa partner concentration 90 nM)
Procedure, shortened: as §1

[12] = tested on: PPARg:RXRa IVT, anti-PPARg (NR concentration 270 nM, RXRa partner concentration 90 nM)
Procedure, shortened: as §1

[13] = tested on: PPARg DBDmut:RXRa IVT, anti-PPARg (DBD mutation: PPARg1 K132A/R137A, NR concentration 270 nM, RXRa partner concentration 90 nM)
Procedure, shortened: as §1

[14] = tested on: PPARg DBDmut IVT, anti-PPARg (DBD mutation: PPARg1 K132A/R137A, NR concentration 270 nM)
Procedure, shortened: as §1

[15] = tested on: PPARg homodimer (NR concentration 180 nM)
Procedure, shortened: as §1

[16] = tested on: PXR:RXRa (NR concentration 270 nM, RXRa partner concentration 90 nM)
Procedure, shortened: as §1

[17] = tested on: PXR homodimer (NR concentration 270 nM)
Procedure, shortened: as §1

[18] = tested on: RARa:RXR (NR concentration 270 nM, RXRa partner concentration 90 nM)
Procedure, shortened: as §1

[19] = tested on: RARa homodimer (NR concentration 270 nM)
Procedure, shortened: as §1

[20] = tested on: RARb:RXRa (NR concentration 270 nM, RXRa partner concentration 90 nM)
Procedure, shortened: as §1

Sequence: CTTTACGGGTCACTCCAGGTTATAGCATCGGAGT
- PBM binding z-score [1]: 5.38
- PBM binding z-score [2]: 7.71
- PBM binding z-score [3]: 3.92
- PBM binding z-score [4]: 5.61
- PBM binding z-score [5]: 1.09
- PBM binding z-score [6]: 4.97
- PBM binding z-score [7]: 4.47
- PBM binding z-score [8]: 4.7
- PBM binding z-score [9]: 1.86
- PBM binding z-score [10]: 3.42
- PBM binding z-score [11]: 4.09
- PBM binding z-score [12]: 4.57
- PBM binding z-score [13]: 1.34
- PBM binding z-score [14]: 1.05
- PBM binding z-score [15]: 2.31
- PBM binding z-score [16]: 5.1
- PBM binding z-score [17]: 0.416
- PBM binding z-score [18]: 3.97
- PBM binding z-score [19]: 0.111
- PBM binding z-score [20]: 3.96

Sequence: AATACAGGGGCACTAGGCCAGAGTAGGTACGAAT
- PBM binding z-score [1]: -0.0916
- PBM binding z-score [2]: 0.117
- PBM binding z-score [3]: -0.197
- PBM binding z-score [4]: 0.693
- PBM binding z-score [5]: -0.000441
- PBM binding z-score [6]: 1.5
- PBM binding z-score [7]: 2.84
- PBM binding z-score [8]: 2.51
- PBM binding z-score [9]: 0.512
- PBM binding z-score [10]: 1.26
- PBM binding z-score [11]: 2.1
- PBM binding z-score [12]: 3.75
- PBM binding z-score [13]: 0.831
- PBM binding z-score [14]: 0.38
- PBM binding z-score [15]: 0.784
- PBM binding z-score [16]: -0.286
- PBM binding z-score [17]: -0.158
- PBM binding z-score [18]: -0.2
- PBM binding z-score [19]: -0.664
- PBM binding z-score [20]: 1.16

Sequence: TCTTGTAGGTCAACAGGAGGTTAAGAAAGATCGA
- PBM binding z-score [1]: 5.53
- PBM binding z-score [2]: 4.75
- PBM binding z-score [3]: 1.77
- PBM binding z-score [4]: 3.93
- PBM binding z-score [5]: 1.27
- PBM binding z-score [6]: 5.74
- PBM binding z-score [7]: 7.68
- PBM binding z-score [8]: 6.79
- PBM binding z-score [9]: 5.3
- PBM binding z-score [10]: 6.38
- PBM binding z-score [11]: 6.99
- PBM binding z-score [12]: 8.17
- PBM binding z-score [13]: 2.81
- PBM binding z-score [14]: 3.87
- PBM binding z-score [15]: 2.63
- PBM binding z-score [16]: 3.9
- PBM binding z-score [17]: -0.245
- PBM binding z-score [18]: 4.71
- PBM binding z-score [19]: 0.468
- PBM binding z-score [20]: 4.57

Sequence: CCGACTGGGGCAAGGTTACGATAACGCACAGCCA
- PBM binding z-score [1]: 0.216
- PBM binding z-score [2]: 0.654
- PBM binding z-score [3]: -0.354
- PBM binding z-score [4]: 0.677
- PBM binding z-score [5]: -1.27
- PBM binding z-score [6]: 2.06
- PBM binding z-score [7]: 2.79
- PBM binding z-score [8]: 3.25
- PBM binding z-score [9]: 0.969
- PBM binding z-score [10]: 2.5
- PBM binding z-score [11]: 3.36
- PBM binding z-score [12]: 3.57
- PBM binding z-score [13]: -0.0114
- PBM binding z-score [14]: -0.572
- PBM binding z-score [15]: 0.143
- PBM binding z-score [16]: 0.367
- PBM binding z-score [17]: -0.626
- PBM binding z-score [18]: 0.767
- PBM binding z-score [19]: -0.286
- PBM binding z-score [20]: 1.66

Sequence: TCTGCTAGGCCAACGATGGTCAGCTAATCTGCTA
- PBM binding z-score [1]: -1.19
- PBM binding z-score [2]: -0.741
- PBM binding z-score [3]: -1.19
- PBM binding z-score [4]: -1.05
- PBM binding z-score [5]: -1.1
- PBM binding z-score [6]: -0.375
- PBM binding z-score [7]: -0.327
- PBM binding z-score [8]: 0.663
- PBM binding z-score [9]: 1.12
- PBM binding z-score [10]: 0.978
- PBM binding z-score [11]: 1.09
- PBM binding z-score [12]: 0.619
- PBM binding z-score [13]: -0.0832
- PBM binding z-score [14]: -1.02
- PBM binding z-score [15]: -1.45
- PBM binding z-score [16]: -0.538
- PBM binding z-score [17]: -1.31
- PBM binding z-score [18]: -0.793
- PBM binding z-score [19]: -1.04
- PBM binding z-score [20]: 0.786

Sequence: GATACAGGGTCAAGGCCAGAGTGCGCGTATTGAT
- PBM binding z-score [1]: 6.68
- PBM binding z-score [2]: 4.01
- PBM binding z-score [3]: 0.0458
- PBM binding z-score [4]: 3.51
- PBM binding z-score [5]: -0.343
- PBM binding z-score [6]: 5.4
- PBM binding z-score [7]: 5.81
- PBM binding z-score [8]: 5.34
- PBM binding z-score [9]: 2.09
- PBM binding z-score [10]: 4
- PBM binding z-score [11]: 2.75
- PBM binding z-score [12]: 4.1
- PBM binding z-score [13]: 0.884
- PBM binding z-score [14]: 0.0154
- PBM binding z-score [15]: 3.05
- PBM binding z-score [16]: 3.92
- PBM binding z-score [17]: 0.307
- PBM binding z-score [18]: 4.99
- PBM binding z-score [19]: 1.02
- PBM binding z-score [20]: 4.28
